Screens from PubChem BioAssay.
CYP2C9 inh: blockers of cytochrome P450 2C9 activity – biochemical, luminescence, ADME assay, primary screen; CYP2C9 Supersomes, luciferin-H conversion; AID 777, 2007; P11712; inhibition, % at 5 µM; hit rate 20% among 96,000;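 active = blocking of liver enzyme CYP2C9 beyond about 50% at 5 µM, limit read from the data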
Target sequence (P11712 whole entry, looked up): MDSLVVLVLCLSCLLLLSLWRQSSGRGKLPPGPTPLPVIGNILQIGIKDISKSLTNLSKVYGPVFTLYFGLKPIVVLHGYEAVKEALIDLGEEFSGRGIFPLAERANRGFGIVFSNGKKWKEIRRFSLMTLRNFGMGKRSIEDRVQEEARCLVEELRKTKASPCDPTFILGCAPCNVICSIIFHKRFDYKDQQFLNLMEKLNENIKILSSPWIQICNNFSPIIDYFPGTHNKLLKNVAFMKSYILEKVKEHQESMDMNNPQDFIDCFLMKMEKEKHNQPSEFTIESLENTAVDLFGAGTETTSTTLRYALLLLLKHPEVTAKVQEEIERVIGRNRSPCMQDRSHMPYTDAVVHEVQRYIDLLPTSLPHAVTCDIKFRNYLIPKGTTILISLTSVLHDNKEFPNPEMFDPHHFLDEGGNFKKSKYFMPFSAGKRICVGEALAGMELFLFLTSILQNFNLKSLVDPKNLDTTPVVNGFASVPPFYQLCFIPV
CYP2C19 inh: blockers of cytochrome P450 2C19 activity – biochemical, luminescence, ADME assay, primary screen; P33261; inhibition, % at 5 µM; AID 778, 2007; CYP2C19 Supersomes, luciferin-H EGE luminescence, 30 min; hit rate 21% among 96,000;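 active = CYP2C19 inhibition above a set limit at 5 µM in the primary screen, cut at about 50% in these data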;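 also: plate controls were negative control wells for no effect and 2.5 mM tranylcypromine positive control for full effect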
Plk1 PBD FP: Plk1 polo box domain binding inhibitors, primary screen, biochemical, fluorescence polarization; Serine/threonine-protein kinase PLK1 (Homo sapiens), P53350; Plk1 PBD phosphopeptide binding; inhibition, %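 (tested at about 20 µM)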; hit rate 0.13% among 97,000; AID 693, 2007; in the data active = inhibition above about 34%, passing the limit was not always enough
CYP2C9 activ: human CYP2C9 activators, primary screen, biochemical, luminescence; AID 1024, 2008; recombinant CYP2C9, luciferin-H conversion; stronger effect = higher value; factor 1 = untreated enzyme, 0 = blocked; hit rate 1.4% among 96,000; activation factor at 5 µM; Cytochrome P450 2C9 (Homo sapiens), P11712;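 active = activation factor of 2 or more for CYP2C9 at a 5 µM dose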;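 also: 0 = sulfaphenazole-blocked wells and 1 = vehicle-only wells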
PLK1 kinase inh: human PLK1 kinase inhibitors, primary screen, biochemical, TR-FRET. Serine/threonine-protein kinase PLK1 (Homo sapiens), P53350. recombinant PLK1 kinase, TR-FRET peptide phosphorylation. inhibition, % at 10 µM. hit rate 0.53% among 97,000;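 active = inhibition of 50% or more in the single-concentration screen; inactive = inhibition below 50%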;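 also: 0% = DMSO max control and 100% = H-89 dihydrochloride min control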
CYP2C19 activ: human CYP2C19 activators, primary screen, biochemical, luminescence; recombinant CYP2C19, luciferin-H EGE luminescence; stronger effect = higher value; 0 = fully inhibited enzyme, 1 = untreated enzyme; 96,000 tested, under 10 active; activation factor at 5 µM;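 active = activation factor of at least 2 at 5 µM in the primary screen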;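 also: 0 = wells with 2.5 mM tranylcypromine and 1 = vehicle-only wells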
Starred values were filed as active, the others as inactive; x = no result given. A selection: hits, their analogues and other compounds. The true share with any hit is near 28%.

SMILES | CYP2C9 inh | CYP2C19 inh | Plk1 PBD FP | CYP2C9 activ | PLK1 kinase inh | CYP2C19 activ
COC(=O)c1ccc(N2CCCCC2)c(NS(=O)(=O)c2ccc(C)cc2)c1 | 86.9* | 31.6 | -5.2 | 0.1 | -6.4 | 0.7
Cn1nc(-c2ccc(Cl)cc2)c2cc(C(=O)NCCCN3CCOCC3)sc21 | 57.7* | 28.9 | -8.1 | 0.4 | -7.1 | 0.7
CC1(C)CC(=O)C2=C(C1)Oc1nc3ccccc3cc1C2C(C#N)C#N (stereo not drawn) | 60.5* | 26.2 | -3.4 | 0.4 | -2.9 | 0.7
Nc1nc2c(s1)C(=O)CC(c1ccccc1)C2 (stereo not drawn) | 19.6 | 30.9 | -10.7 | 0.8 | -8.3 | 0.7
O=C(O)CSc1nnnn1-c1ccc2c(c1)OCCO2 | 3.5 | -17.6 | -6.5 | 1 | -7.3 | 1.2
COCCNC(=O)Cc1cn(C)c2ccccc12 | -7.6 | 8.8 | 0.5 | 1.1 | -9.3 | 0.9
Cc1ccc(C)c(N(C(=O)CCC(=O)Nc2cc(C)on2)C(C(=O)NC2CCCC2)c2ccco2)c1 (stereo not drawn) | 19.8 | 54.5* | -27.9 | 0.8 | -14.0 | 0.5
O=C(CC1(O)C(=O)N(C/C=C/c2ccccc2)c2ccccc21)c1ccccn1 (stereo not drawn) | 81.5* | 91.6* | x | 0.2 | x | 0.1
Cc1ccccc1C(O)c1ccccn1 (stereo not drawn) | 6.3 | 17.1 | 5.6 | 0.9 | -5.9 | 0.8
O=C(c1ccc(N2CCCC2=O)cc1)N1CCN(c2ccccc2)CC1 | 40.3 | 19.8 | -4.2 | 0.6 | -3.1 | 0.8
COCCCNS(=O)(=O)c1ccc(S(=O)(=O)N2CCCC2)cc1 | 44.3 | 28.8 | -7.8 | 0.6 | -14.1 | 0.7
Cc1c(NC(=O)C(C)OC(=O)CC2Sc3ccccc3NC2=O)c(=O)n(-c2ccccc2)n1C (stereo not drawn) | 47.7 | 1.2 | -2.9 | 0.5 | -18.6 | 1
COCc1nc2ccccc2n1Cc1ccc(Br)cc1 | 89.7* | 99.5* | -7.0 | 0.1 | -4.8 | 0
CC1CCC2(CC1)NC(=O)c1ccccc1O2 (stereo not drawn) | 21.9 | 92.9* | 2.1 | 0.8 | -13.1 | 0.1
CCCCCCn1cc(C(=O)O)c(=O)c2ccccc21 | 8.5 | 32.7 | 27.0 | 0.9 | 0.4 | 0.7
COc1ccc(C)cc1NC(=O)CN(C)S(=O)(=O)c1cnc[nH]1 | 72.8* | 78.1* | 10.8 | 0.3 | 1.7 | 0.2
CCc1nnc(NC(=O)C2CC(=O)N(Cc3ccco3)C2)s1 (stereo not drawn) | 2.3 | 0.4 | -15.1 | 1 | 7.6 | 1
Cc1ccc(S(=O)(=O)NCCCNC(=O)N2CCOCC2)cc1 | -4.3 | 5.8 | 5.6 | 1 | -12.3 | 0.9
C#CCSc1nnc(-c2cc3c(C(F)(F)F)nn(C)c3s2)n1C | -68.9 | -3.1 | 2.4 | 1.7 | -11.4 | 1
COc1ccc(/C=N/NC(=O)c2nn(-c3ccc(C)c(C)c3)c(=O)c3ccccc23)cc1 | 63.9* | 14.9 | 3.7 | 0.4 | -7.5 | 0.9
CC(=O)Nc1ccc(S(=O)(=O)N2CCSC2c2ccc(C)cc2)cc1 (stereo not drawn) | 55.2* | 19.8 | 10.8 | 0.4 | -0.4 | 0.8
C/C=C(\C)CN1CCN(c2ccc(C)cc2)CC1 | -1.3 | 85.9* | 7.9 | 1 | -8.1 | 0.1
Cc1onc(-c2c(Cl)cccc2Cl)c1C(=O)Nn1cnnc1 | 13.3 | -4.2 | -13.7 | 0.9 | -6.2 | 1
Cc1ccc(NC(=O)CCC(=O)NCCO)cc1 | -8.6 | 11.5 | -25.5 | 1.1 | -2.4 | 0.9
N#Cc1nc(COc2cccc(Cl)c2)oc1N1CCN(c2ccccc2)CC1 | 57.0* | 49.5 | -29.4 | 0.4 | -12.9 | 0.5
SMILES | CYP2C9 inh | CYP2C19 inh | Plk1 PBD FP | CYP2C9 activ | PLK1 kinase inh | CYP2C19 activ
CCCCCCn1c(N2CCN(c3cccc(Cl)c3)CC2)nc2c1c(=O)[nH]c(=O)n2C | 1.6 | -9.3 | -6.7 | 1 | -10.3 | 1.1
Cc1cc(=O)oc2cc(OC(C)C(=O)N3CCCc4ccccc43)ccc12 (stereo not drawn) | 84.1* | 38.4 | 1.1 | 0.2 | -18.6 | 0.6
COc1cc(NC(=O)C2CCCC2)c(OC)cc1Cl | 9.3 | 64.9* | 26.0 | 0.9 | -16.9 | 0.4
Cc1ccc(OCC(=O)NCc2ccco2)cc1C | 29.6 | 80.3* | 0.0 | 0.7 | -10.6 | 0.2
COc1cc(C(=O)Nc2cnc(NC(=O)C(C)C)cc2C)cc(OC)c1OC | x | x | -2.6 | x | 2.0 | x
CCc1nc(SCCO)c2oc3ccccc3c2n1 | 65.8* | 51.0* | -2.5 | 0.3 | -6.7 | 0.5
CC(O)c1cccc(NC2=CC(=O)CC(C)(C)C2)c1 (stereo not drawn) | 21.0 | 29.0 | -20.0 | 0.8 | -2.1 | 0.7
O=C(Nc1ccc2c(c1)OCO2)c1cccc2c1C(=O)N(Cc1cccnc1)C2 | 76.9* | 34.1 | x | 0.2 | x | 0.7
Cc1cc2oc(=O)cc(CN3CCN(C/C=C/c4ccccc4)CC3)c2cc1O | 83.9* | 45.3 | -5.3 | 0.2 | -6.3 | 0.5
CCOC(=O)c1sc(NC(=O)Cn2nnc3sc4c(c3c2=O)CCCC4)nc1C | 55.0* | 25.7 | -6.2 | 0.4 | -8.9 | 0.7
Cc1ccc(S(=O)(=O)NCC(=O)OCN2C(=O)c3ccccc3C2=O)cc1 | -10.7 | -1.8 | -18.0 | 1.1 | 4.5 | 1
COc1ccc(N(CC(=O)Nc2cc(C)ccc2C)S(=O)(=O)c2c(C)nn(C)c2C)cc1 | 29.4 | 55.4* | x | 0.7 | x | 0.4
Cc1ccc(S(=O)(=O)N2CCC(C(=O)NCc3ccncc3)CC2)cc1 | 99.0* | 83.6* | -28.8 | 0 | -4.6 | 0.2
c1cncc(Oc2cccc(Oc3cccnc3)c2)c1 | x | x | 4.4 | x | 1.8 | x
O=C(COc1cccc2ccccc12)N1c2ccccc2CCc2ccccc21 | 84.0* | 76.5* | -23.0 | 0.2 | -11.1 | 0.2
NC(=O)CSCc1c(Cl)cccc1Cl | -15.2 | -0.5 | 14.5 | 1.2 | -0.9 | 1
COc1ccc(C(C)N2CC34C=CC(O3)C(C(=O)O)C4C2=O)cc1 (stereo not drawn) | 1.7 | -3.5 | 3.0 | 1 | 5.2 | 1
Cc1ccccc1C(C(=O)NCc1ccccc1)N(Cc1ccco1)C(=O)c1ccccn1 (stereo not drawn) | 33.9 | 53.5* | -7.0 | 0.7 | -11.0 | 0.5
C=Cc1cccc(NC(=O)COc2ccccc2)c1 | -5.2 | 86.8* | -0.8 | 1.1 | -2.8 | 0.1
O=C(c1ccccc1)c1nc2ccccc2n(CCCn2c(=O)c(C(=O)c3ccccc3)nc3ccccc32)c1=O | 96.8* | 73.7* | -3.7 | 0 | -5.8 | 0.3
Cc1nc([N+](=O)[O-])c(Br)n1CC(=O)c1ccc2ccccc2c1 | 75.6* | 54.1* | -22.3 | 0.2 | -3.8 | 0.5
Cn1c(N2CCN(c3ccccn3)CC2)nc2c1c(=O)n(Cc1ccc(Cl)cc1)c(=O)n2C | 86.2* | 91.6* | x | 0.1 | x | 0.1
COc1cc(C(c2nnnn2C(C)(C)C)N2CCN(C)CC2)cc(OC)c1OC (stereo not drawn) | -12.8 | 1.6 | 0.5 | 1.1 | -5.7 | 1
